# Data reported in PubChem BioAssay (NCATS).
# Values without a mark were called inactive. Active and inactive are the calls of the source. Calls come from the whole dose curve; as a rule, active = well fitted activation curve with a large enough effect; inconclusive = small, poorly fitted or top-dose-only effect; inactive = flat fitted curve, though single readings scatter.
# Test: Cellular Toxicity (caspase-3) SK-N-SH (AID 661);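 note: 0% = DMSO basal and 100% = 10 µM staurosporine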
# Settings: SK-N-SH caspase-3 activation, qHTS, DMSO as zero, staurosporine as full; series mostly up to 91.7 µM; caspase-3 activation: at the top concentration
# From the text: NIH Chemical Genomics Center [NCGC]
# NIH Molecular Libraries Screening Centers Network [MLSCN]
# National Institutes of Environmental Health Sciences [NIEHS]
# National Toxicology Program [NTP]
# We have developed a 1536-well cell-based assay for quantitative high throughput screening (qHTS) against a number of cell lines to determine in vitro caspase 3/7 activity of small molecules. This particular assay uses the SK-N-SH cell line which is derived from human neuroblastoma.
# NCGC Assay Protocol Summary:
# The Caspase-Glo 3/7 assay (Promega) is a homogeneous method to measure caspase-3 and caspase-7 activities in cultured cells. The quantitation of caspase 3/7 activity is based on the cleavage of a peptide-aminoluciferin substrate. After caspase cleaves the substrate the free aminoluciferin is liberated and serves as the substrate of luciferase, which generates the light. The luminescent signal is proportional to amount of caspase 3/7 activity present.
# Using the Caspase-Glo 3/7 assay, the amount of caspase 3/7 activity was measured in the SK-N-SH cell line with complete culture medium following compound treatment for 16 hours. The assay was performed in opaque white 1536-well plates. In the screen, tamoxifen and staurosporine were used as positive controls. Library compounds were measured for their ability to cause the activation of caspase 3/7 in the cell line, as reflected by an increase in luminescence signal, in a concentration-dependent manner. Data were normalized to the controls for basal activity (DMSO only) and 100% stimulation (10 uM staurosporine). AC50 values were determined from concentration-response data modeled with the standard Hill equation.
# qHTS protocol for caspase 3/7 assay in SK-N-SH cells
# [Step] [Parameter] [Value] [Description]
# 1. Reagent; 5 uL; 1500 SK-N-SH cells/well
# 2. Time; 5 hr; 37 °C incubation
# 4. Controls; 23 nL; Tamoxifen 0.23 uM to 100 uM & staurosporine 1.4 pM to 100 uM
# 5. Time; 16 hr; 37 °C incubation
# 6. Reagent; 5 uL; Caspase-Glo 3/7 reagent
# 7. Time; 1 hr; Room Temperature
# 8. Detection; Luminescence; Viewlux plate reader
# Keywords: caspase 3/7, apoptosis, SK-N-SH cell line, luminescence, NTPHTS, NTPHTS_NCGC, NIEHS, EPA, DSSTox, MLSMR, MLSCN, NIH Roadmap, qHTS, NCGC
SMILES,caspase-3 activation [%],outcome
Nc1ccc(Sc2ccc(N)cc2)cc1,0.0709,
Nc1ccc(Cl)cc1,-0.562,
O=C(O)COc1ccccc1,1.87,
C=CC(=O)NCNC(=O)C=C,-1.44,
c1cc2ccc3cccc4ccc(c1)c2c34,-1.34,
Nc1ccc([N+](=O)[O-])cc1,-0.0906,
CN(C)NC(=O)CCC(=O)O,-1.09,
Nc1ccc(Cl)cc1N,2.9,
O=C(O)C(Cl)Cl,-2.7,
CC(=O)[O][Hg][c]1ccccc1,-6.38,
CC(C)(O)C(=O)Nc1ccc([N+](=O)[O-])c(C(F)(F)F)c1,-0.314,
CCOP(=O)(NC(C)C)Oc1ccc(SC)c(C)c1 (stereo unspecified),0.178,
CN(C)[C@@H]1C(=O)C(C(N)=O)=C(O)[C@@]2(O)C(=O)C3=C(O)c4c(O)cccc4[C@@](C)(O)[C@H]3[C@H](O)[C@@H]12,-1.94,
Cc1cc(O)ccc1Cl,-0.74,
O=[N+]([O-])c1cc([N+](=O)[O-])c2ccccc2c1,0.834,
CCOCCOC(C)=O,-0.867,
COC(C)(C)CCCC(C)C/C=C/C(C)=C/C(=O)OC(C)C (stereo unspecified),-0.611,
CCCCCCCCc1ccc(O)cc1,2.53,
C1CCC(NC2CCCCC2)CC1,,inactive
COc1ccc(C(c2ccc(OC)cc2)C(Cl)(Cl)Cl)cc1,,inactive
OCCCBr,-0.734,
CCCCOC(=O)c1ccccc1C(=O)OCc1ccccc1,-1.89,
O=S(=O)(c1ccc(Cl)cc1)c1ccc(Cl)cc1,,inactive
CCCCC(CC)COC(=O)c1ccccc1C(=O)OCC(CC)CCCC (stereo unspecified),-1.28,
O=[N+]([O-])c1c2ccccc2cc2ccccc12,-0.56,
O=[N+]([O-])c1c(Cl)c(Cl)cc(Cl)c1Cl,1.35,
